From PubChem BioAssay AID1159580 (chemical genetic matrix, 2015)
Where “and” joins values, the source holds several entries; their conditions need not be identical. Equal entries are not always repeated. Hit rate of the full screen: of about 5,500 compounds, about 2,000 (36%) were called active. Inconclusive results (about 18%) are left out. No stated cut-off is given here; in the data, active means normalized growth mostly below about 0.91 (no sharp cut-off); inconclusive means no clear call, values can overlap the other calls; inactive means mostly above about 0.92. This is one part of the list.

Assay: chemical genetic growth profiling, strain panel (AID 1159580);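 further: tested at 20 µM; growth read once vehicle control cultures reached saturation at 30 °C; 1 = growth at the plate median or of vehicle wells; lower values mean less growth of the strain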
Conditions: S. cerevisiae deletion strains, growth OD

Measured: normalized growth

COc1ccc(/C=C/C(=O)O)cc1OC
inactive: locus YAL013W, strain DEP1, active compounds read low 1 | locus YAL021C, strain ccr4, active compounds read low 1.04 | locus YAL026C, strain drs2, active compounds read low 0.99 | locus YAL030W, strain snc1, active compounds read low 0.999 | locus YBL061C, strain skt5, active compounds read low 0.987 | locus YBR009C, strain hhf1, active compounds read low 1.01 | locus YBR021W, strain FUR4, active compounds read low 1.04 | locus YBR023C, strain chs3, active compounds read low 1.01 | locus YBR171W, strain sec66, active compounds read low 0.965 | locus YBR229C, strain ROT2, active compounds read low 1.02 | locus YBR231C, strain swc5, active compounds read low 0.981 | locus YBR279W, strain paf1, active compounds read low 1 | locus YCL011C, strain gbp2, active compounds read low 0.991 | locus YCL016C, strain dcc1, active compounds read low 1.04 | locus YCL029C, strain bik1, active compounds read low 1.02 | locus YCL061C, strain MRC1, active compounds read low 0.995 | locus YCL069W, strain vba3, active compounds read low 0.955 | locus YCR088W, strain abp1, active compounds read low 0.984 | locus YDL005C, strain med2, active compounds read low 0.979 | locus YDL035C, strain GPR1, active compounds read low 1.14 | locus YDL040C, strain nat1, active compounds read low 0.991 | locus YDL101C, strain DUN1, active compounds read low 1 | locus YDL134C, strain PPH21, active compounds read low 1.06 | locus YDL185W, strain tfp1, active compounds read low 1 | locus YDL192W, strain arf1, active compounds read low 1.03 | locus YDR001C, strain nth1, active compounds read low 0.981 | locus YDR069C, strain doa4, active compounds read low 0.97 | locus YDR101C, strain arx1, active compounds read low 1.01 | locus YDR137W, strain rgp1, active compounds read low 1.02 | locus YDR159W, strain sac3, active compounds read low 0.94 | locus YDR162C, strain NBP2, active compounds read low 1.13 | locus YDR195W, strain ref2 0.961 | locus YDR297W, strain sur2, active compounds read low 0.984 | locus YDR318W, strain mcm21, active compounds read low 1.03 | locus YDR334W, strain swr1, active compounds read low 0.975 | locus YDR335W, strain msn5, active compounds read low 0.984 | locus YDR388W, active compounds read low 1.01 | locus YDR392W, strain spt3, active compounds read low 0.943 | locus YDR502C, strain sam2, active compounds read low 1.03 | locus YEL003W, strain gim4, active compounds read low 0.981 | locus YEL037C, strain rad23, active compounds read low 0.981 | locus YEL061C, strain CIN8 (second series), active compounds read low 0.976 | locus YEL061C, strain CIN8, active compounds read low 1.01 | locus YER015W, strain faa2, active compounds read low 1 | locus YER016W, strain bim1, active compounds read low 0.991 | locus YER110C, active compounds read low 1 | locus YER111C, strain swi4, active compounds read low 0.974 | locus YER155C, strain BEM2 (second series), active compounds read low 0.958 | locus YER155C, strain BEM2, active compounds read low 1.01 | locus YER167W, strain BCK2, active compounds read low 1.01 | locus YFR010W, strain ubp6, active compounds read low 0.955 | locus YGL078C, strain dbp3, active compounds read low 1 | locus YGL086W, strain mad1, active compounds read low 1.01 | locus YGL167C, strain pmr1, active compounds read low 0.999 | locus YGL173C, strain kem1, active compounds read low 0.979 | locus YGL227W, strain vid30, active compounds read low 0.984 | locus YGL240W, strain doc1, active compounds read low 0.989 | locus YGL253W, strain hxk2, active compounds read low 0.942 | locus YGR078C, strain PAC10, active compounds read low 1.09 | locus YGR135W, strain pre9, active compounds read low 1.04 | locus YGR252W, strain gcn5, active compounds read low 1.19 | locus YHR013C, strain ard1, active compounds read low 0.993 | locus YHR027C, strain rpn1, active compounds read low 0.992 | locus YHR030C, strain SLT2, active compounds read low 0.949 | locus YHR079C, strain IRE1 (second series), active compounds read low 0.998 | locus YHR079C, strain IRE1, active compounds read low 0.958 | locus YHR094C, strain hxt1, active compounds read low 0.996 | locus YHR129C, strain ARP1, active compounds read low 1.02 | locus YHR142W, strain chs7, active compounds read low 0.993 | locus YHR200W, strain rpn10, active compounds read low 0.999 | locus YIL066C, strain RNR3, active compounds read low 1.01 | locus YIL125W, strain kgd1, active compounds read low 1.02 | locus YIR030C, strain dcg1, active compounds read low 0.998 | locus YJL092W, strain hpr5, active compounds read low 0.974 | locus YJL095W, strain BCK1 (second series), active compounds read low 0.981 | locus YJL095W, strain BCK1, active compounds read low 0.972 and 1.18 | locus YJL115W, strain asf1, active compounds read low 0.998 | locus YJL129C, strain trk1, active compounds read low 0.968 | locus YJL134W, strain LCB3, active compounds read low 1.01 | locus YJL154C, strain vps35, active compounds read low 0.976 | locus YJL164C, strain tpk1, active compounds read low 1.03 | locus YJL166W, strain qcr8, active compounds read low 0.999 | locus YJL168C, strain set2, active compounds read low 1.01 | locus YJL187C, strain SWE1 (second series), active compounds read low 1.03 | locus YJL187C, strain SWE1, active compounds read low 1.01 | locus YJR043C, strain POL32, active compounds read low 1.06 | locus YJR066W, strain TOR1, active compounds read low 0.907 | locus YKL009W, strain mrt4, active compounds read low 0.971 | locus YKL068W, active compounds read low 0.988 | locus YKL085W, strain MDH1 (second series), active compounds read low 1 | locus YKL085W, strain MDH1, active compounds read low 1 | locus YKL160W, strain elf1, active compounds read low 1.04 | locus YKR001C, strain vps1, active compounds read low 1.08 | locus YKR026C, strain gcn3, active compounds read low 0.963 | locus YKR091W, strain srl3, active compounds read low 1.01 | locus YLL001W, strain dnm1, active compounds read low 0.976 | locus YLL026W, active compounds read low 0.997 | locus YLL041C, strain sdh2, active compounds read low 0.992 | locus YLR027C, strain aat2, active compounds read low 1 | locus YLR058C, strain SHM2, active compounds read low 1.01 | locus YLR102C, strain apc9, active compounds read low 0.996 | locus YLR113W, strain HOG1, active compounds read low 0.968 | locus YLR221C, strain rsa3, active compounds read low 0.95 | locus YLR258W, strain gsy2, active compounds read low 1.02 | locus YLR262C, strain YPT6 (second series), active compounds read low 0.995 | locus YLR268W, strain sec22, active compounds read low 1.05 | locus YLR320W, strain mms22, active compounds read low 0.99 | locus YLR342W, strain FKS1 (second series), active compounds read low 1.01 | locus YLR342W, strain FKS1, active compounds read low 1.01 | locus YLR357W, strain rsc2, active compounds read low 0.988 | locus YLR370C, strain arc18, active compounds read low 0.971 | locus YLR371W, strain rom2, active compounds read low 1.02 | locus YLR384C, strain iki3, active compounds read low 0.998 | locus YML016C, strain PPZ1, active compounds read low 1 | locus YML032C, strain rad52, active compounds read low 1.02 | locus YML120C, strain ndi1, active compounds read low 1.01 | locus YML124C, strain tub3, active compounds read low 0.994 | locus YMR058W, strain fet3, active compounds read low 0.991 | locus YMR078C, strain ctf18, active compounds read low 1.01 | locus YMR125W, strain sto1, active compounds read low 0.974 | locus YMR129W, active compounds read low 1 | locus YMR205C, strain PFK2, active compounds read low 1.05 | locus YMR223W, strain ubp8, active compounds read low 1.03 | locus YMR231W, strain pep5, active compounds read low 0.965 | locus YNL067W, strain RPL9B, active compounds read low 1 | locus YNL071W, strain lat1, active compounds read low 0.998 | locus YNL128W, strain TEP1, active compounds read low 1.02 | locus YNL183C, strain NPR1, active compounds read low 0.904 | locus YNL209W, strain ssb2, active compounds read low 1.01 | locus YNL233W, strain BNI4, active compounds read low 1.12 | locus YNL248C, strain rpa49, active compounds read low 0.958 | locus YNL250W, strain rad50, active compounds read low 1.03 | locus YNL271C, strain bni1, active compounds read low 1.02 | locus YNL298W, strain CLA4, active compounds read low 1.05 | locus YNL307C, strain MCK1, active compounds read low 1.01 | locus YNL322C, strain KRE1 (second series), active compounds read low 0.981 | locus YNL322C, strain KRE1, active compounds read low 1.01 | locus YNR049C, strain mso1, active compounds read low 0.99 | locus YNR052C, strain pop2, active compounds read low 1.02 | locus YOL012C, strain htz1 1.37 | locus YOL147C, strain pex11, active compounds read low 1.01 | locus YOR001W, strain rrp6, active compounds read low 0.926 | locus YOR061W, strain CKA2, active compounds read low 0.995 | locus YOR069W, strain VPS5, active compounds read low 1.01 | locus YOR070C, strain gyp1, active compounds read low 0.999 | locus YOR080W, strain dia2, active compounds read low 0.978 | locus YOR083W, strain WHI5, active compounds read low 1.04 | locus YOR106W, strain vam3, active compounds read low 1.02 | locus YOR136W, strain idh2, active compounds read low 1.01 | locus YOR144C, strain elg1, active compounds read low 1 | locus YOR184W, strain ser1, active compounds read low 1.08 | locus YOR231W, strain MKK1, active compounds read low 0.944 | locus YOR265W, strain rbl2, active compounds read low 0.991 | locus YOR270C, strain vph1, active compounds read low 0.977 | locus YOR290C, strain snf2, active compounds read low 1.04 | locus YOR316C, strain cot1, active compounds read low 1.01 | locus YPL051W, strain arl3, active compounds read low 0.98 | locus YPL078C, strain atp4, active compounds read low 1.03 | locus YPL106C, strain sse1, active compounds read low 1.04 | locus YPL240C, strain hsp82, active compounds read low 0.986 | locus YPL256C, strain CLN2, active compounds read low 0.968 | locus YPR119W, strain clb2, active compounds read low 1.01 | locus YPR141C, strain kar3, active compounds read low 1 | locus YPR163C, strain tif3, active compounds read low 1.02 | locus YPR167C, strain met16, active compounds read low 1.03 | strain wtn01, active compounds read low 1.02
active: locus YDL074C, strain BRE1, active compounds read low 1.4 [resistant] | locus YGL248W, strain PDE1, active compounds read low 1.12 [resistant] | locus YIL073C, strain SPO22, active compounds read low 1.55 [resistant] | locus YLR039C, strain RIC1, active compounds read low 1.42 [resistant] | locus YMR307W, strain GAS1, active compounds read low 1.53 [resistant] | locus YOL006C, strain TOP1, active compounds read low 1.83 [resistant]
